A number with no mark means an inactive call. How the calls were made is not given here.
What follows are compounds tested against Pantothenate synthetase (Mycobacterium tuberculosis (strain ATCC 25618 / H37Rv)) (UniProt P9WIL5) (assay: Recombinant Mtb pantothenate synthetase (PanC) inhibitors, coupled enzyme, confirmatory (AID 375;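 further: 0% = full reaction with vehicle and 100% = no enzyme background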)). Conditions: coupled enzyme assay; at 10 µM, stronger effect = higher value.
Sequence of Pantothenate synthetase (Mycobacterium tuberculosis (strain ATCC 25618 / H37Rv)) (P9WIL5 whole entry, looked up): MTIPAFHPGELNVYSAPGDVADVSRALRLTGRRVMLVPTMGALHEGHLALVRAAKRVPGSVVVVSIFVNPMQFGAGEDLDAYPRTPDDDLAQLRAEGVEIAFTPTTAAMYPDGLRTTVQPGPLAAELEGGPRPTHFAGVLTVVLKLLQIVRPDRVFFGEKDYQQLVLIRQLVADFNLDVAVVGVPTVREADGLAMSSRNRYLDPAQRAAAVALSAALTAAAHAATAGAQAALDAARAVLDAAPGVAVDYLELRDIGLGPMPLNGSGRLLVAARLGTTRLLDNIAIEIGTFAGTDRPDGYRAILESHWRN

Row | SMILES | inhibition [%]
1 | CCOC(=O)C1CCN(C(=O)C2(NC(=O)Nc3ccccc3Cl)CCCCC2)CC1 | 0
2 | COc1ccccc1C1/C(=C(/O)c2ccccc2)C(=O)C(=O)N1CC(C)C (stereo not drawn) | 0
3 | Cc1nnc(NCCc2ccccc2)n(N)c1=O | 5
4 | O=C(CSc1nnnn1-c1ccccc1)Nc1ccc(Cl)cc1 | 0
5 | Cc1cc(Cl)c(S(=O)(=O)Nc2ccc3c(c2)OCCO3)cc1OCC(N)=O | 0
6 | COc1ccc(NC(=O)Nc2ccc(C)cc2OC(F)F)cc1OC | 3
7 | CCCNC(=O)c1ccccc1C(=O)NCCC | 0
8 | Cc1cc2ccccc2n1CCNC(=O)C1CC1 | 1
9 | Cc1c(C)n(C(=O)CN2CCN(c3ccccn3)CC2)c2ccccc12 | 0
10 | CN(C)/C=C(\C#N)c1nc2ccccc2[nH]1 | 0
11 | O=c1cc(CSc2nnc(COc3ccc(Cl)cc3)o2)c2ccccc2[nH]1 | 3
12 | O=C(OCn1nnc2ccccc2c1=O)c1cc2ccccc2o1 | 2
13 | Cc1cc2c(c(=O)n1CCc1ccccc1)C(C(C)C)C(C#N)=C(N)O2 (stereo not drawn) | 5
14 | Cc1noc(C)c1CSc1nnc2scc(-c3ccc(Cl)cc3)n12 | 0
15 | O=C(c1ccc2c(c1)OCO2)N1CCNc2ccccc2C1 | 0
16 | O=C(CSc1nnc(-c2ccccc2F)o1)OCc1ccccc1 | 0
17 | Clc1ccc(CSc2nnc(Cn3cnc4ccccc43)o2)cc1 | 0
18 | C=CCSc1nnc2n(-c3ccccc3OC)c(=O)c3c4c(sc3n12)CCC4 | 0

— PubChem BioAssay
